Luc counter = blocks Kinase-Glo luciferase, a counter-screen artifact. Q27757. Kinase-Glo luciferase, ATP luminescence, 8 min. Potency, µM (doses to about 38.3 µM), usual class: inhibitors. 200,000 compounds, 0.28% hits. AID 1379; active = well fitted inhibition curve with a large enough effect; inconclusive = small, poorly fitted or top-dose-only effect; note: nearly all actives have a fitted effect of over 60% in size
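Light output from Kinase-Glo luciferase with luciferin and 10 uM ATP in 50 mM imidazole pH 7.2, KCl, MgCl2, Tween 20, BSA; compound pin-delivered, 8-min ambient incubation, then luminescence read.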
IMPase inh = cell-permeable inhibitors of inositol monophosphatase (IMPase); P97697; CHO-M1 cells, IP1 accumulation, HTRF TR-FRET ratio; inhibition (IP1 accumulation), % at 46.1 µM; 120,000 tested, under 10 active; active = well fitted curve in the direction sought with a large enough effect in the signal ratio, not every such curve was filed as active; inconclusive = small, poorly fitted or top-dose-only effect, or a change in a side signal; inactive = no such curve, though single readings can be large or run the other way; the % refers to the signal ratio;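 note: cells stimulated with carbachol in lithium chloride buffer; higher means more IMPase inhibition seen as more IP1 and lower FRET ratio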
Target sequence (P97697 whole entry, looked up): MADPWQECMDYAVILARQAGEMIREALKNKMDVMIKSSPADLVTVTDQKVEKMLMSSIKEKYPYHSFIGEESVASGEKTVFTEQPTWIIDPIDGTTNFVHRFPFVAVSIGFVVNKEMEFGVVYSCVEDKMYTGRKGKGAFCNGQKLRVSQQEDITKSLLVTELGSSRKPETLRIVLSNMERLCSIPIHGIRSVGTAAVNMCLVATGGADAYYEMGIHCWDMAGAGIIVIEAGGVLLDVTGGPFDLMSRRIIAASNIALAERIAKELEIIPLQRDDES
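Elevated IP1 in lysates lowers TR-FRET signal (665/620 ratio and 620 channel reported). Cells were CHO-M1, given carbachol (50 uM as added) plus 50mM LiCl, pH 7.4, 30 min, 37C; compounds titrated up to 46 uM; AC50 by Hill equation.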
HPGD inh = blocks human HPGD enzyme activity. Potency, µM, usual class: inhibitors. AID 894. P15428. purified HPGD, NADH fluorescence kinetic, PGE2 substrate. 150,000 compounds, 4.3% hits
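NADH formation kinetics: reaction with 30 uM PGE2 and 1 mM NAD+ (final), 20 nM enzyme, Tris-HCl pH 8 with Tween 20, after 15 min compound preincubation at room temperature. Fluorescence change, last versus first of five reads.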
PNC assembly inh = blocks assembly of the perinucleolar compartment | 140,000 compounds, 3.1% hits | PC3M PTB-GFP, PNC prevalence imaging, 16 h; active compounds read low | activity change (PNC), negative = inhibition, % at 10 µM;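 active = readout at or below -70, meaning at least 70% loss of cells showing the perinucleolar compartment, a nuclear body marking cancer cells; inconclusive = readout between -30 and a set limit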
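Compounds are pinned in duplicate onto adhered PC3M cells stably expressing GFP-tagged PTB and incubated 16 h at 37 C. Cells are then fixed, nuclei stained with Hoechst, and PNC-positive cells counted.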
ALDH1A1 block = inhibitors of human aldehyde dehydrogenase 1A1 | Purified ALDH1A1, NADH fluorescence, propionaldehyde substrate | Potency, µM (doses to about 75.3 µM), most hits filed as inhibitors | 220,000 compounds, 7.3% hits
Target sequence (P00352 whole entry, looked up): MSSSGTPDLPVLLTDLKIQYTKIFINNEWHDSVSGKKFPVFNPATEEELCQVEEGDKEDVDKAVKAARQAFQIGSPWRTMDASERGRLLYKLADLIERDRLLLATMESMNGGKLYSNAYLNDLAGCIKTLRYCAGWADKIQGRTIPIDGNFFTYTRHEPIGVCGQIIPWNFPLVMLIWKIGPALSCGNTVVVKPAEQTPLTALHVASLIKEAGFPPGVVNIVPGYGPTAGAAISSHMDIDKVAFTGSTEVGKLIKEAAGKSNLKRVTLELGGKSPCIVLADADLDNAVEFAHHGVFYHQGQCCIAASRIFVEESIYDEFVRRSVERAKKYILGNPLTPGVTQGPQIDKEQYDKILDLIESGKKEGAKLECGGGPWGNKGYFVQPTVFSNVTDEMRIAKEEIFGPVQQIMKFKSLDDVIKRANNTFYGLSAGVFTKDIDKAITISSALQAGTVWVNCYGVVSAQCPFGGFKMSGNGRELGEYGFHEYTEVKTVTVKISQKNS
LMNA splice mod = changes lamin A minigene splicing in HeLa cells; HeLa LMNA splicing GFP/RFP minigene ratio, 48 h; Potency, µM (titrated, usually from 46.1 µM), usual class: inhibitors; 200,000 compounds, 0.01% hits; AID 1487; active = well fitted inhibition curve with a large enough effect in the signal ratio, with a control signal flat, not every such curve was filed as active; inconclusive = small, poorly fitted or top-dose-only effect, or effect the other way, or a change in a side signal; the % refers to the signal ratio
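S3 HeLa cells stably expressing lamin A-EGFP splicing minigene plus DsRed2, 600 cells/well, 48 h compound exposure at 37C. Laser-scanning cytometry; analysed as GFP (500-530 nm)/RFP (575-640 nm) total intensity ratio; 0.5% DMSO vehicle.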
Of the large screens only hits and unclear results are named; the others gave an inactive call. A selection: hits, their analogues and other compounds. The true share with any hit is near 10%. Unless noted, calls come from the whole dose curve; as a rule, active = well fitted inhibition curve with a large enough effect (not every such curve was filed as active); inconclusive = small, poorly fitted or top-dose-only effect, or another doubt; inactive = no such curve, though single readings can be large or run the other way.

COc1ccc2cc(C(c3nnnn3CCc3ccccc3)N3CCCC(C)C3)c(=O)[nH]c2c1 (stereo not given)	ALDH1A1 block 31.6µM
Cc1ccc(C(=O)NC(=S)Nc2ccccc2N2CCCC2)cc1[N+](=O)[O-]	ALDH1A1 block 20µM, LMNA splice mod inconclusive (no result: IMPase inh)
Cc1oc2c(cc(NS(=O)(=O)c3ccc(C(C)C)cc3)c3ccccc32)c1C(=O)O	none (no result: Luc counter, HPGD inh, PNC assembly inh, ALDH1A1 block, LMNA splice mod)
COc1ccc(N2C(=O)CC(Sc3nnnn3-c3ccc(F)cc3)C2=O)cc1 (stereo not given)	ALDH1A1 block 2.5µM, LMNA splice mod inconclusive (no result: IMPase inh, HPGD inh, PNC assembly inh)
COc1ccc2[nH]cc(CCNc3ccnc(-c4ccccc4Cl)n3)c2c1	ALDH1A1 block 25.1µM, LMNA splice mod inconclusive (no result: Luc counter, IMPase inh, HPGD inh, PNC assembly inh)
COC(=O)c1ccc(CSc2nnc(NCc3ccccc3)s2)o1	HPGD inh 14.1µM
COc1ccc(O)c(-c2[nH]ncc2C(=O)c2ccccc2)c1	ALDH1A1 block 7.9µM
CCN(CC)S(=O)(=O)c1ccc(Oc2cccc(C(C)=O)c2)nc1	ALDH1A1 block 14.1µM, LMNA splice mod inconclusive
CCOc1ccc(S(=O)(=O)NCCc2csc(-c3ccc(Cl)cc3)n2)cc1	none (no result: Luc counter, IMPase inh, HPGD inh, PNC assembly inh, ALDH1A1 block)
CCN(CC)CC(O)COc1ccccc1C(=O)CCc1ccccc1 (stereo not given)	PNC assembly inh -86.0 (no result: Luc counter, HPGD inh)
Cc1ccc(OCCC(=O)OCC(=O)Nc2cc(S(=O)(=O)N(C)C)ccc2C)cc1	ALDH1A1 block 4µM (no result: IMPase inh, HPGD inh, PNC assembly inh)
COC(=O)c1ccc(CN2C(=O)c3ccccc3S2(=O)=O)cc1	none
COc1ccccc1N1CCN(CC(=O)NCC2CCCO2)CC1 (stereo not given)	PNC assembly inh -119, ALDH1A1 block inconclusive
CC(NCc1ccc(-c2ccccc2)cc1)C(O)c1ccccc1 (stereo not given)	PNC assembly inh -118.2, ALDH1A1 block inconclusive, LMNA splice mod inconclusive (no result: IMPase inh)
COc1ccc(CC(N)C(=O)N[C@H]2[C@@H](O)[C@H](n3cnc4c(N(C)C)ncnc43)O[C@@H]2CO)cc1 (stereo not given in full)	none (no result: IMPase inh, PNC assembly inh, LMNA splice mod)
COc1cccc(Cn2c(=O)c(-c3cc(F)cc(F)c3)nc3cnc(N(C)C)nc32)c1	ALDH1A1 block inconclusive (no result: Luc counter, IMPase inh, HPGD inh, PNC assembly inh)
C=CCNC(=O)C1CCN(S(=O)(=O)c2ccccc2)CC1	PNC assembly inh inconclusive
O=c1c2ccccc2oc2nc(-c3ccco3)n(CCc3ccccc3)c(=O)c12	PNC assembly inh -100
O=C(Nc1nn[nH]n1)c1nc(-c2ccccc2)cc(=O)[nH]1	none (no result: IMPase inh, PNC assembly inh, LMNA splice mod)
Cn1c(=S)[nH]c2cccnc21	PNC assembly inh inconclusive
CCc1cccc(NC(=O)CN2C=NS(=O)(=O)c3ccccc32)c1	none (no result: Luc counter, IMPase inh, HPGD inh, PNC assembly inh, ALDH1A1 block)
COC(=O)[C@@]1(Cc2ccc(OC)cc2)[C@H]2c3cc(C(=O)N(C)C)n(Cc4ccc(Cl)c(C(F)(F)F)c4)c3C[C@H]2CN1C(=O)c1ccccc1	none (no result: IMPase inh, PNC assembly inh, LMNA splice mod)
Cc1ccc(Cl)cc1N1CCN(C(=O)c2cnn(C)c2C2CCN(C(=O)OC(C)(C)C)CC2)CC1	none (no result: Luc counter, IMPase inh, HPGD inh, PNC assembly inh, ALDH1A1 block)
COc1ccc(CCN2C(=O)c3cccc4c(C(=O)N5CCCCC5)ccc(c34)C2=O)cc1OC	HPGD inh 12.6µM, ALDH1A1 block 10µM, LMNA splice mod inconclusive
O=C(NC(=S)NNC(=O)c1cnccn1)c1ccc(F)cc1	ALDH1A1 block 28.2µM (no result: IMPase inh, HPGD inh, PNC assembly inh, LMNA splice mod)
CN(C)S(=O)(=O)c1cccc(NC(=O)COC(=O)CCOc2ccccc2)c1	none (no result: IMPase inh, HPGD inh, PNC assembly inh, LMNA splice mod)
CCC(Sc1nc2nccnc2c(=O)n1Cc1ccc(Cl)cc1)C(=O)NC1CCCCC1 (stereo not given)	none (no result: Luc counter, IMPase inh, HPGD inh, PNC assembly inh, ALDH1A1 block)
Cn1c(=O)c2c(nc(NC3CCCCC3)n2CC(O)COc2ccccc2)n(C)c1=O (stereo not given)	ALDH1A1 block inconclusive, LMNA splice mod inconclusive
N#CC[N+]1(Cc2ccccn2)CCCC1	none (no result: IMPase inh, PNC assembly inh, LMNA splice mod)
CN1/C(=C/C2CC(=O)N(c3ccc([N+](=O)[O-])cc3)C2=O)C(C)(C)c2ccccc21 (stereo not given)	PNC assembly inh inconclusive, ALDH1A1 block 11µM
CC(=O)Nc1cc(C(=O)NCc2ccco2)ccc1Sc1ccc(Cl)cc1	PNC assembly inh -102.8, ALDH1A1 block inconclusive (no result: IMPase inh)
O=S(=O)(Nc1cccc(Cl)c1)c1ccc2oc(=S)[nH]c2c1	ALDH1A1 block 1µM (no result: IMPase inh, HPGD inh, PNC assembly inh, LMNA splice mod)
C/C(Cl)=C/Cn1c(N2CCCC2)nc2c1c(=O)n(C)c(=O)n2C	LMNA splice mod inconclusive
CC(=O)c1cc(CC=C(C)C)c(O)cc1O	HPGD inh 12.6µM
Cc1cccc(C(CC(=O)NCc2ccco2)c2ccccc2)c1O (stereo not given)	none (no result: IMPase inh, HPGD inh, PNC assembly inh)
CSc1nc2sc3c(c2c(=O)n1C)CCCC3	PNC assembly inh -87, ALDH1A1 block inconclusive
COc1ccc(NC(=O)C2CCC(CNS(=O)(=O)c3ccc(Br)s3)CC2)cc1OC (stereo not given)	none (no result: Luc counter, HPGD inh, PNC assembly inh, ALDH1A1 block, LMNA splice mod)
Cc1ccc(-c2noc(-c3cc4ccccc4oc3=O)n2)cc1	HPGD inh inconclusive, PNC assembly inh inconclusive, ALDH1A1 block inconclusive
CCOC(=O)N1CCN(C(=O)C2CC(=O)N(c3ccc(OC)cc3)C2c2ccc(OC)cc2)CC1 (stereo not given)	PNC assembly inh -100.0
COc1ccc(OCC(O)Cn2c(Nc3ccccc3)nc3c2c(=O)n(C)c(=O)n3C)cc1 (stereo not given)	PNC assembly inh -83
CC(C)C(=O)Nc1nnc(SCc2cc(=O)n3ccccc3n2)s1	none (no result: Luc counter, IMPase inh, HPGD inh, PNC assembly inh, ALDH1A1 block)
O=C(NCCc1ccc(Cl)cc1)Nc1cccc(Cl)c1	LMNA splice mod inconclusive
CCOc1c(Br)cc(C2CC(=O)Nc3cc4c(cc32)OCO4)cc1OC (stereo not given)	none (no result: Luc counter, HPGD inh, PNC assembly inh, ALDH1A1 block, LMNA splice mod)
O=C(CN1CCN(c2ccccc2F)CC1)Nc1ccccc1F	ALDH1A1 block 20µM, LMNA splice mod inconclusive
COC(=O)C(C)n1cnc2c(nnn2Cc2ccc(Cl)cc2)c1=O (stereo not given)	HPGD inh 28µM
CC(=O)Oc1cc2c(c(C)c1OC(C)=O)CC=C1[C@]3(C)CC[C@]4(C)CC[C@@](C)(C(=O)O)CC4[C@]3(C)CC[C@]12C (stereo not given in full)	LMNA splice mod inconclusive (no result: IMPase inh, PNC assembly inh)
